Results: the supplement of paper PMC13380429

What was measured:
[1] = tested on: Vero E6 infected with SARS-CoV-2; assay: inhibition of SARS-CoV-2 cytopathic effect; higher = more antiviral protection, active = above 15; settings: 48 h
[2] = tested on: Vero E6 infected with SARS-CoV-2; assay: morphology score (similarity to uninfected cells); higher = more like uninfected cells; settings: 24 h
[3] = tested on: Vero E6 infected with SARS-CoV-2; assay: SARS-CoV-2 infection rate relative to infected DMSO; higher = more infection, active = 60 or less; settings: 24 h

CC(=O)OCC(=O)[C@@]1(O)CC[C@H]2[C@@H]3CCC4=CC(=O)CC[C@]4(C)[C@@]3(F)[C@@H](O)C[C@@]21C
inactive: inhibition of SARS-CoV-2 cytopathic effect ([1]; 1 nM) -1.46% | inhibition of SARS-CoV-2 cytopathic effect ([1]; 8.33 nM) -0.43% | inhibition of SARS-CoV-2 cytopathic effect ([1]; 100 nM) 0.97% | inhibition of SARS-CoV-2 cytopathic effect ([1]; 833.33 nM) -0.24% | inhibition of SARS-CoV-2 cytopathic effect ([1]; 10000 nM) 0.57%

COc1cc(C(=O)NCc2ccc(OCCN(C)C)cc2)cc(OC)c1OC [trimethobenzamide]
inactive: inhibition of SARS-CoV-2 cytopathic effect ([1]; 1 nM) -2.2% | inhibition of SARS-CoV-2 cytopathic effect ([1]; 8.33 nM) -1.41% | inhibition of SARS-CoV-2 cytopathic effect ([1]; 100 nM) 2.21% | inhibition of SARS-CoV-2 cytopathic effect ([1]; 833.33 nM) -1.81% | inhibition of SARS-CoV-2 cytopathic effect ([1]; 10000 nM) -0.65%

Cn1cc([S+](C)[O-])c(=O)c2ccc(F)cc21 (configuration not stated) [flosequinan] (10 µM)
inactive: SARS-CoV-2 infection rate [3] 96.5%
0.195: morphology score [2]
